Assay [1] in a line: ATG_TAL_CIS: Attagene CIS-FACTORIAL HepG2 Assay for human TAL Basal Promoter (AID 2282966; active means hit-call score of the fitted dose curve at least 0.9, where 1 is the maximum; inactive means score below 0.9;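 further: background control endpoint measuring basal TAL promoter reporter mRNA not a specific factor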). Particulars: HepG2 Attagene cis-factorial TAL promoter reporter; actives raise or lower the signal. A digest of the protocol: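 After 24 hours of chemical exposure, transfected HepG2 cells yielded RNA that was converted to 6-FAM-labelled, HpaI-digested reporter fragments for capillary electrophoresis. Values derive from bidirectional fitting against DMSO controls.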

Assay [2] in a line: ATG_TGFb_CIS: Attagene CIS-FACTORIAL HepG2 Assay for human Transforming Growth Factor (TGF) (AID 2282967; active means hit-call score of the fitted dose curve at least 0.9, where 1 is the maximum; inactive means score below 0.9). The following applies: HepG2 Attagene CIS TGFb reporter, mRNA transcription; actives raise or lower the signal. A digest of the protocol: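 HepG2 cells transiently transfected with cis-promoter-driven multiple reporter units measure endogenous TF activity; reporter mRNA quantified at 24 h by RT-PCR, FAM labeling, HpaI digestion and capillary electrophoresis. Bidirectional fit vs DMSO.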

Assay [3] is described as follows: ATG_VDRE_CIS: Attagene CIS-FACTORIAL HepG2 Assay for human Vitamin D Receptor Element (VDRE) (AID 2282968; active means hit-call score of the fitted dose curve at least 0.9, where 1 is the maximum; inactive means score below 0.9). The following applies: HepG2 VDRE cis-reporter transcription, actives raise or lower the signal. In outline:
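Readout is VDRE-driven reporter mRNA reflecting endogenous factor activity in human HepG2 cells, sampled 24 h post-dose. Quantification used labelled RT-PCR products separated by capillary electrophoresis; bidirectional analysis relative to DMSO.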

For assay [4], the target named is X-box-binding protein 1 (Homo sapiens) (UniProt P17861). Kind of assay: ATG_Xbp1_CIS: Attagene CIS-FACTORIAL HepG2 Assay for human X-box Binding Protein 1 (XBP1) (AID 2282972; active means hit-call score of the fitted dose curve at least 0.9, where 1 is the maximum; inactive means score below 0.9). The following applies: HepG2 XBP1 cis-element reporter, Attagene multiplex; actives raise or lower the signal. In outline: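 Read-out: fluorescent reporter mRNA fragments resolved by capillary electrophoresis after RT-PCR. Human HepG2 liver cells carried transfected cis-promoter reporter units and were exposed to chemicals for 24 hours. Gain or loss of signal fitted relative to DMSO baseline.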
X-box-binding protein 1 (Homo sapiens), sequence (P17861 whole entry, looked up, the tested form may be a part): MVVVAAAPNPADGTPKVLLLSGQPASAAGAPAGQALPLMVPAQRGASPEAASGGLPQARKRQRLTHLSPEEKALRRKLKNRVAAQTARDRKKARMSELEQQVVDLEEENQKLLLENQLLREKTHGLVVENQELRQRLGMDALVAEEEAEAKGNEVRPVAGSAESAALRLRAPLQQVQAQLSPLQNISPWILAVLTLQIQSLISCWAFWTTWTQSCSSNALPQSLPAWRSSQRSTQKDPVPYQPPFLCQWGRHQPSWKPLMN

Assay [5] can be described thus: ATG_M_19_TRANS: Attagene TRANS-FACTORIAL HepG2 Assay for M19 Transcription Factor (Internal Marker) (AID 2282974). The following applies: HepG2 Attagene TRANS-FACTORIAL M19 internal marker reporter. A digest of the protocol:
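HepG2 transiently transfected with GAL4-UAS multiplex reporter constructs, exposed 24 h; reporter RNA quantified by RT-PCR, 6-FAM labeling, HpaI digestion and capillary electrophoresis; internal background marker fitted upward versus DMSO.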

Assay [6] addresses Estrogen-related receptor gamma (Homo sapiens) (UniProt P62508). Nature of the assay: ATG_ERRg_TRANS: Attagene TRANS-FACTORIAL HepG2 Assay for human Estrogen-Related Receptor gamma (ERRg) (AID 2282977).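 Further: hits increase reporter signal over DMSO so potencies reflect activators.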 The following applies: HepG2 Attagene TRANS reporter, ERRg transactivation. A digest of the protocol: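 Exogenous NR-Gal4 chimera activity measured as reporter transcript induction after 24 h in transiently transfected HepG2 cells. RNA reverse-transcribed, PCR-amplified, 6-FAM-labelled and resolved by capillary electrophoresis; increase over DMSO baseline.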

The target in assay [7] is Bile acid receptor (Homo sapiens) (UniProt Q96RI1). Nature of the assay: ATG_FXR_TRANS: Attagene TRANS-FACTORIAL HepG2 Assay for Farnesoid X Receptor (FXR) (AID 2282979).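 Further: hits raise reporter mRNA above DMSO so AC50 marks FXR activation.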 The following applies: HepG2 Attagene TRANS FXR-GAL4 reporter transcription. In outline:
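Transient transfection of HepG2 with multiplexed GAL4-UAS reporter units; exogenous FXR-GAL4 chimera. Dose 24 h → TriZol RNA → oligo(dT) RT → PCR, 6-FAM primer extension, HpaI cut → CE. Gain vs DMSO.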

The target in assay [8] is Oxysterols receptor LXR-alpha (Homo sapiens) (UniProt Q13133). Nature of the assay: ATG_LXRa_TRANS: Attagene TRANS-FACTORIAL HepG2 Assay for human Liver X Receptor alpha (LXRa) (AID 2282980). Particulars: HepG2 Attagene TRANS reporter, LXRa transactivation. A digest of the protocol:
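Transfect HepG2 with GAL4-UAS multiplex reporter constructs (TRANS format, chimeric receptor-GAL4); treat 24 h; extract RNA, reverse-transcribe, PCR-amplify, FAM-label, HpaI-digest; resolve fragments by capillary electrophoresis. Upward response vs DMSO.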

Assay [9] deals with Hepatocyte nuclear factor 4-alpha (Homo sapiens) (UniProt P41235). Nature of the assay: ATG_HNF4a_TRANS: Attagene TRANS-FACTORIAL HepG2 Assay for human Hepatocyte Nuclear Factor 4 alpha (HNF4a) (AID 2282982). The following applies: HepG2 HNF4a transactivation reporter, mRNA readout. In outline:
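Activity of an exogenous HNF4a–Gal4 fusion scored as induced GAL4-UAS reporter transcripts after 24 h chemical exposure of transfected human HepG2 cells. Read-out via RT-PCR with 6-FAM labelling and capillary electrophoresis; rise over DMSO baseline.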

Assay [10] can be described thus: ATG_M_06_TRANS: Attagene TRANS-FACTORIAL HepG2 Assay for M06 Transcription Factor (Internal Marker) (AID 2282983).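 Further: reporter transcript level by RT-PCR then capillary electrophoresis fluorescence.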 The following applies: HepG2 Attagene TRANS M06 internal marker reporter. A digest of the protocol:
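Background control endpoint: reporter mRNA from transiently transfected HepG2 after 24 h dosing, detected by RT-PCR with capillary electrophoresis fluorescence. Analysed for gain versus DMSO.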

Assay [11] is described as follows: ATG_M_32_TRANS: Attagene TRANS-FACTORIAL HepG2 Assay for M32 Transcription Factor (Internal Marker) (AID 2282984).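 Further: transcript level of a background control reporter unit measured by RT-PCR and capillary electrophoresis.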 Particulars: HepG2 Attagene TRANS M32 internal marker reporter. A digest of the protocol: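 Internal background reporter in transfected HepG2: after 24 h chemical exposure, RNA reverse-transcribed, reporter cDNA amplified, fluorescently labelled and HpaI-cut, then sized by capillary electrophoresis. Gain of signal fitted against DMSO control.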

Assay [12] deals with Nuclear receptor subfamily 4 group A member 2 (Homo sapiens) (UniProt P43354). Nature of the assay: ATG_NURR1_TRANS: Attagene TRANS-FACTORIAL HepG2 Assay for human Nuclear Receptor Related Protein 1 (NURR1) (AID 2282985). The following applies: HepG2 Attagene TRANS reporter, mRNA readout. A digest of the protocol: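 Reporter transcript induction, measured by RT-PCR with fluorescent labelling, HpaI digestion and capillary electrophoresis, after 24 hr dosing of human HepG2 cells transiently expressing an exogenous NR-Gal4 fusion with GAL4-UAS-driven reporters; DMSO as baseline.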
Nuclear receptor subfamily 4 group A member 2 (Homo sapiens), sequence (P43354 whole entry, looked up, the tested form may be a part): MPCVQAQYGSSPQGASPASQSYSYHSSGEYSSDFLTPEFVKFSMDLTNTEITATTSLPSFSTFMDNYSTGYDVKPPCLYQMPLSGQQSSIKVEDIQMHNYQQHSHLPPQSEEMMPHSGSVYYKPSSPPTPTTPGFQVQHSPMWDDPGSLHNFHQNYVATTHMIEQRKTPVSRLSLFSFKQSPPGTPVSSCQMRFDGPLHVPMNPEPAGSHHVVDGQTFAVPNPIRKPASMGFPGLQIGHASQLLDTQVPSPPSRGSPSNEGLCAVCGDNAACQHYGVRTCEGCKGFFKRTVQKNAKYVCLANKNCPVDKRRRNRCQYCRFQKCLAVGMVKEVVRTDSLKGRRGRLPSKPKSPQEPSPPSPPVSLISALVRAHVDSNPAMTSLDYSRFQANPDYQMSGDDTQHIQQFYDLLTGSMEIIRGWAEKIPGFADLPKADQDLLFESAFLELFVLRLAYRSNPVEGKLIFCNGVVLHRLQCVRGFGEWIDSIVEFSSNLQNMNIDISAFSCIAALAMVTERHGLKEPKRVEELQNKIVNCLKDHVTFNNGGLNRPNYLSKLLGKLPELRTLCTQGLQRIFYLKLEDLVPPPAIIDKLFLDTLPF

The target in assay [13] is Transcriptional activator Myb (Homo sapiens) (UniProt P10242). Kind of assay: ATG_Myb_CIS: Attagene CIS-FACTORIAL HepG2 Assay for human Myeloblastosis (Myb) Proto-Oncogene Transcription Factor (AID 2282986; active means hit-call score of the fitted dose curve at least 0.9, where 1 is the maximum; inactive means score below 0.9). Particulars: HepG2 Attagene CIS-FACTORIAL Myb reporter transcription; actives raise or lower the signal. In outline: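 Transiently transfected HepG2 cells carrying a multiplexed cis-promoter reporter set report endogenous Myb activity after 24 h compound exposure. Reporter mRNA is read by RT-PCR with capillary electrophoresis of fluorescent products, fitted bidirectionally against DMSO.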
Transcriptional activator Myb (Homo sapiens), sequence (P10242 whole entry, looked up): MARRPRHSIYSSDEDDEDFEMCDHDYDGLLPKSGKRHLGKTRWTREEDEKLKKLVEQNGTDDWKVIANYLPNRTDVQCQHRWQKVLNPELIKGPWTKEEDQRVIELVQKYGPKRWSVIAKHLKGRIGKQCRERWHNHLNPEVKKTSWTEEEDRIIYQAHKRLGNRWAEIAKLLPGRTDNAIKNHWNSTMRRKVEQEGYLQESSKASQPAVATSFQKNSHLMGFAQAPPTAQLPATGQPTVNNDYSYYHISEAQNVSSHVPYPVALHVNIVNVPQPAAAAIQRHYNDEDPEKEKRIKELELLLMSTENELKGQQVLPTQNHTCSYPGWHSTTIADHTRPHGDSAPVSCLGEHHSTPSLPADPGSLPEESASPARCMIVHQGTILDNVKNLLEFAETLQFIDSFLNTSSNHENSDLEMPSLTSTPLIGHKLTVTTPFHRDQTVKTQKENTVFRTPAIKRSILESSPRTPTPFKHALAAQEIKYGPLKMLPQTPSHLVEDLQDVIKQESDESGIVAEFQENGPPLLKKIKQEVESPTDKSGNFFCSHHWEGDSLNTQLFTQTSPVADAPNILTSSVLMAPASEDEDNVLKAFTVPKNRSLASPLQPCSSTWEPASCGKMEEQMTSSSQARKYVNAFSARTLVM

Assay [14] concerns the target Nuclear respiratory factor 1 (Homo sapiens) (UniProt Q16656). Nature of the assay: ATG_NRF1_CIS: Attagene CIS-FACTORIAL HepG2 Assay for human Nuclear Respiratory Factor 1 (NRF1) Orphan Gene (AID 2282987; active means hit-call score of the fitted dose curve at least 0.9, where 1 is the maximum; inactive means score below 0.9). Particulars: HepG2 NRF1 cis-element reporter, Attagene multiplex; actives raise or lower the signal. A digest of the protocol: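 HepG2 cells transiently transfected with multiple cis-regulated reporter units, exposed 24 h. Reporter mRNAs measured by RT-PCR, fluorescent labelling, HpaI digestion and capillary electrophoresis; bidirectional fitting against DMSO.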

In assay [15] the target is Glucocorticoid receptor (Homo sapiens) (UniProt P04150). Nature of the assay: ATG_GR_TRANS: Attagene TRANS-FACTORIAL HepG2 Assay for human Glucocorticoid Receptor (GR) (AID 2282978).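 Further: activators score as hits since higher reporter transcript over DMSO is fitted.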 Particulars: HepG2 Attagene TRANS GR reporter, mRNA transcription. A digest of the protocol: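 HepG2 cells transiently transfected with GAL4-UAS reporter units and exogenous GR-Gal4 chimera, dosed 24 h. Reporter mRNA by RT-PCR, FAM labeling, HpaI digest and capillary electrophoresis; gain-of-signal fit versus DMSO.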
Glucocorticoid receptor (Homo sapiens), sequence (P04150 whole entry, looked up, the tested form may be a part): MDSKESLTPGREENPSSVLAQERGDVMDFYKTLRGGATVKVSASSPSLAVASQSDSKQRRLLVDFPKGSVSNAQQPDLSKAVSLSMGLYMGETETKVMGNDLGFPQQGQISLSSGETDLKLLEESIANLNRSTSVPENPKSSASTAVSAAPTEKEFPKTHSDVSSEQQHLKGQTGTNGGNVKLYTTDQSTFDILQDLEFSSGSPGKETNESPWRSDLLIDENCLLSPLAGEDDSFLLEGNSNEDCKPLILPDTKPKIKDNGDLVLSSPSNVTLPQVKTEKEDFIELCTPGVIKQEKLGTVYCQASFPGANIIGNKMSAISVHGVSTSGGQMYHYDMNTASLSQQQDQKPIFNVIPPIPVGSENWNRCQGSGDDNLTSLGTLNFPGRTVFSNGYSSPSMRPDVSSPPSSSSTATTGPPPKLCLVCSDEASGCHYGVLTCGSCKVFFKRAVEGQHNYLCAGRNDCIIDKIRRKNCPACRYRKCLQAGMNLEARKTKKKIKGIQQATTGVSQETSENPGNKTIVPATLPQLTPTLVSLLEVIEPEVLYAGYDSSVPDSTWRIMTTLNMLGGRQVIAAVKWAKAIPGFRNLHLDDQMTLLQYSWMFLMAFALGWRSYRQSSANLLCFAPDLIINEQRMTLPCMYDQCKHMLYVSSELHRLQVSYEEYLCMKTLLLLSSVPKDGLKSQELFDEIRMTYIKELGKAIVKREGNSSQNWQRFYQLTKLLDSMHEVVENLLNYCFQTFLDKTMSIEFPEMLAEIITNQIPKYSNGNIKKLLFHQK

For assay [16], the target named is Oxysterols receptor LXR-beta (Homo sapiens) (UniProt P55055). Nature of the assay: ATG_LXRb_TRANS: Attagene TRANS-FACTORIAL HepG2 Assay for human Liver X Receptor beta (LXRb) (AID 2282981). Particulars: HepG2 Attagene TRANS GAL4-LXRb reporter, mRNA. In outline: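 After 24 h chemical treatment of transfected HepG2 cells carrying exogenous NR-Gal4 chimeras, reporter mRNA was quantified by fluorescent RT-PCR and capillary electrophoresis; activity taken as increase over DMSO controls.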
Oxysterols receptor LXR-beta (Homo sapiens), sequence (P55055 whole entry, looked up, the tested form may be a part): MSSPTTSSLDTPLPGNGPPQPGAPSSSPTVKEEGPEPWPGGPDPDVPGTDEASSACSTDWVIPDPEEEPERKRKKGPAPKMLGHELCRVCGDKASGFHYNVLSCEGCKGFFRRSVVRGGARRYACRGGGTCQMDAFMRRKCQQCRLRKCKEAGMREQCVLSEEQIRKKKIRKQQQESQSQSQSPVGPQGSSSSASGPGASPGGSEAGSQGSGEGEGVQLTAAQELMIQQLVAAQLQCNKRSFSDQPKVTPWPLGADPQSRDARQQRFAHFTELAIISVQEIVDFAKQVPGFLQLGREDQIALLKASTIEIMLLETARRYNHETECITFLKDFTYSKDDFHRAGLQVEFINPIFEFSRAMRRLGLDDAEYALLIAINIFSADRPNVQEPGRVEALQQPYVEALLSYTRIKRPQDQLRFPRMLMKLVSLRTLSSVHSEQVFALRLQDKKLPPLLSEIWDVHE

Assay [17] can be described thus: ATG_GAL4_TRANS: Attagene TRANS-FACTORIAL HepG2 Assay for GAL4 (Internal Marker) (AID 2282976). The following applies: HepG2 Attagene TRANS GAL4 internal marker reporter. A digest of the protocol:
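First, HepG2 cells were transfected with reporter units under GAL4-UAS control. Next, they were treated with chemical for 24 h. Finally, RNA was reverse-transcribed, PCR-amplified, FAM-labelled and resolved by capillary electrophoresis, with induction scored against DMSO.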

Results filed as inconclusive are left out. Activity calls are given as the source filed them. How the source made its calls, unless noted: active means hit-call score of the fitted dose curve at least 0.9, where 1 is the maximum; inconclusive means response in the unintended direction; inactive means score below 0.9.

Bile acid receptor (Homo sapiens), sequence (Q96RI1 whole entry, looked up, the tested form may be a part): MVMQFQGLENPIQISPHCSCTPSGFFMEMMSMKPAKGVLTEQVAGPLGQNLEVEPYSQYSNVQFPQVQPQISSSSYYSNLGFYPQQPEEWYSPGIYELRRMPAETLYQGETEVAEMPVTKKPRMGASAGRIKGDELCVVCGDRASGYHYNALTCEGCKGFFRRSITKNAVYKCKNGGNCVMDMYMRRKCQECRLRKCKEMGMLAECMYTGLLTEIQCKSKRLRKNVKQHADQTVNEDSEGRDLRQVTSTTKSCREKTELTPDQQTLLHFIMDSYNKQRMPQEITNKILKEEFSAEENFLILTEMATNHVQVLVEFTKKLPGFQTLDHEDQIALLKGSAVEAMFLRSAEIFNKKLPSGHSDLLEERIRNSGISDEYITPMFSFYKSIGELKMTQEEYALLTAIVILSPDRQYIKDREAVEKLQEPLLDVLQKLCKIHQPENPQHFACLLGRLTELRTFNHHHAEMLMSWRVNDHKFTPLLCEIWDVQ
Hepatocyte nuclear factor 4-alpha (Homo sapiens), sequence (P41235 whole entry, looked up, the tested form may be a part): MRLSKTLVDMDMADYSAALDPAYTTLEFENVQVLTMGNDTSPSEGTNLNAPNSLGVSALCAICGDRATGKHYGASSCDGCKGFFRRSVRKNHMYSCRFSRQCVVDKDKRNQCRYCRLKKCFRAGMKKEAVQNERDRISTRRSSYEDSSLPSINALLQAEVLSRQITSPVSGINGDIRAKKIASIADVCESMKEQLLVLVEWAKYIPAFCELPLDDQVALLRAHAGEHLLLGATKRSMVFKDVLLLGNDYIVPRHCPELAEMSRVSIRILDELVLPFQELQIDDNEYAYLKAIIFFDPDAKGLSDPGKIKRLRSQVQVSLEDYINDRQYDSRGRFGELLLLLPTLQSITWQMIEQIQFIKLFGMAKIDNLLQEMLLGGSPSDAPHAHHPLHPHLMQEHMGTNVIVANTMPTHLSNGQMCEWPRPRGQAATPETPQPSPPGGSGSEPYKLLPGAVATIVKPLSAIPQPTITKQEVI
Nuclear respiratory factor 1 (Homo sapiens), sequence (Q16656 whole entry, looked up): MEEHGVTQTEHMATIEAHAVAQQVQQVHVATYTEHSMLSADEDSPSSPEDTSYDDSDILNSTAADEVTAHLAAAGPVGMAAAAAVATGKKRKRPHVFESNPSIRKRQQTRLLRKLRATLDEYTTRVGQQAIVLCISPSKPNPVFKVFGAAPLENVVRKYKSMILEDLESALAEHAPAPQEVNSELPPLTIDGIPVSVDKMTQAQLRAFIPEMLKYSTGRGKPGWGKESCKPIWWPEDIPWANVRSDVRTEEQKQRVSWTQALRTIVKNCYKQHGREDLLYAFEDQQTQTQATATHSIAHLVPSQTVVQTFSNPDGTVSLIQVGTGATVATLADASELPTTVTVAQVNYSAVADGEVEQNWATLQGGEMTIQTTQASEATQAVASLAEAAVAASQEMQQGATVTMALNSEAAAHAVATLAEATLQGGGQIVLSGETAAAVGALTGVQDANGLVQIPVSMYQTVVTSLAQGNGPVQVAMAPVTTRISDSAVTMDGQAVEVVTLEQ
Oxysterols receptor LXR-alpha (Homo sapiens), sequence (Q13133 whole entry, looked up, the tested form may be a part): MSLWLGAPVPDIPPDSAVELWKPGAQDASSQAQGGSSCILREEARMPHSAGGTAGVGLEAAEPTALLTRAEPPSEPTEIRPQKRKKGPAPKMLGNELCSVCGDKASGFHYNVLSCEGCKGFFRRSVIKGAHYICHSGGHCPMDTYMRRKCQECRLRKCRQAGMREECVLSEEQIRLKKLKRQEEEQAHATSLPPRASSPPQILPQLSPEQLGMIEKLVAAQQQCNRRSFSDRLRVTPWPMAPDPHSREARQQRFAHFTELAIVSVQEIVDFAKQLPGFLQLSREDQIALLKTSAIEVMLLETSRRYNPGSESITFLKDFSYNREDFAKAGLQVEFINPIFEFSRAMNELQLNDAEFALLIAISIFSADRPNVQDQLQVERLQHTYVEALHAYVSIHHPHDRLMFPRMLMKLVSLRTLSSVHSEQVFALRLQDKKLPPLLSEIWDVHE

For `O=C1c2ccccc2C(=O)c2c(O)ccc(O)c21`, the compound was called inactive in [1], in assay [2], in [3], in assay [4], in assay [5] and in assay [6]. Also, the compound was called inactive in [7], in [8], in [9], in assay [10], in [11] and in assay [12]. The call in assay [13] and in assay [14] was inactive.
For `C[C@H](CCC(=O)NCC(=O)O)[C@H]1CC[C@H]2[C@@H]3[C@H](O)C[C@@H]4C[C@H](O)CC[C@]4(C)[C@H]3C[C@H](O)[C@]12C`, the result in assay [1], in assay [2], in [3], in assay [4], in assay [5] and in assay [15] was inactive. Moreover, the call in assay [16], in assay [9], in [12], in [13] and in assay [14] was inactive.
`CCOc1ccccc1O`: the call in assay [1], in assay [2], in [3], in assay [4], in assay [17] and in [16] was inactive. Also, the call in assay [9], in [10], in [11], in [12], in [13] and in assay [14] was inactive.
As to `CN(C)CCOc1ccc(/C(=C(/CCCl)c2ccccc2)c2ccccc2)cc1`, the call in assay [1], in assay [2], in assay [3], in [4], in assay [17] and in assay [15] was inactive. Also, the outcome in assay [7], in assay [8], in assay [11], in assay [12], in assay [13] and in assay [14] was inactive.
What is called AC50 is the midpoint of the concentration-response curve, whichever way the signal moves. For the compound `CC1C2CC(CC2C2CCCC(O)C2)C1(C)C` (stereo unspecified), the result in assay [1], in [2], in assay [3], in [4], in [17] and in assay [15] was inactive. The compound was classed as inactive in assay [10], in assay [11], in assay [12], in assay [13] and in [14]. The AC50 is 58.4 µM (active) in [7], 33.4 µM (active) in [8] and 62.5 µM (active) in [16].
As to `C=C(CC(=O)O)C(=O)O`, the result in assay [1], in [2], in assay [3], in assay [4], in assay [17] and in assay [7] was inactive. Further, the outcome in assay [16], in assay [10] and in assay [14] was inactive.
For the compound `OCC(O)c1ccccc1` (stereo unspecified), the compound was called inactive in assay [1], in [2], in [3], in [4], in [17] and in [8]. The call in assay [12], in assay [13] and in assay [14] was inactive.
For the compound `CC(=O)CC(=O)Nc1ccccc1`, the call in assay [1], in [2], in assay [3], in assay [4], in [17] and in assay [7] was inactive. In addition, the outcome in assay [9], in [10], in assay [12] and in assay [14] was inactive.
`COCCOC(=O)c1ccccc1C(=O)OCCOC`: the outcome in [1], in assay [2], in [3], in assay [4], in [5] and in assay [17] was inactive. The outcome in assay [16], in [9], in assay [10], in assay [13] and in assay [14] was inactive.
In the case of `OCc1ccc(Cl)cc1Cl`, the outcome in [1], in [2], in assay [3], in [4], in assay [17] and in assay [7] was inactive. Also, the result in assay [9], in assay [10] and in assay [14] was inactive.
Turning to `CCOC(=O)[C@@H](C)Oc1ccc(Oc2nc3ccc(Cl)cc3o2)cc1`, the compound was classed as inactive in assay [1], in [2], in assay [3], in assay [4], in assay [5] and in [6]. For the same compound, the compound was classed as inactive in assay [15], in assay [7], in [8], in [16], in [10] and in assay [11]. Besides, the outcome in [12], in [13] and in [14] was inactive.

Values taken from PubChem BioAssay (EPA / NIEHS).
